Rows were chosen to be rich in hits. Some 1.8% of all compounds tested hit in one or more screens of this group.
L3MBTL1 block – qHTS Assay for the Inhibitors of L3MBTL1 | Lethal(3)malignant brain tumor-like protein 1 (Homo sapiens), Q9Y468 | AID 485360, 2010 | Potency, µM (titrated, usually from 57.1 µM), usual class: inhibitors | AlphaScreen L3MBTL1–H3K9me1 peptide binding | 230,000 compounds, 0.66% hits; also: nearly all actives have a fitted effect of over 60% in size
Target sequence (Q9Y468 whole entry, looked up): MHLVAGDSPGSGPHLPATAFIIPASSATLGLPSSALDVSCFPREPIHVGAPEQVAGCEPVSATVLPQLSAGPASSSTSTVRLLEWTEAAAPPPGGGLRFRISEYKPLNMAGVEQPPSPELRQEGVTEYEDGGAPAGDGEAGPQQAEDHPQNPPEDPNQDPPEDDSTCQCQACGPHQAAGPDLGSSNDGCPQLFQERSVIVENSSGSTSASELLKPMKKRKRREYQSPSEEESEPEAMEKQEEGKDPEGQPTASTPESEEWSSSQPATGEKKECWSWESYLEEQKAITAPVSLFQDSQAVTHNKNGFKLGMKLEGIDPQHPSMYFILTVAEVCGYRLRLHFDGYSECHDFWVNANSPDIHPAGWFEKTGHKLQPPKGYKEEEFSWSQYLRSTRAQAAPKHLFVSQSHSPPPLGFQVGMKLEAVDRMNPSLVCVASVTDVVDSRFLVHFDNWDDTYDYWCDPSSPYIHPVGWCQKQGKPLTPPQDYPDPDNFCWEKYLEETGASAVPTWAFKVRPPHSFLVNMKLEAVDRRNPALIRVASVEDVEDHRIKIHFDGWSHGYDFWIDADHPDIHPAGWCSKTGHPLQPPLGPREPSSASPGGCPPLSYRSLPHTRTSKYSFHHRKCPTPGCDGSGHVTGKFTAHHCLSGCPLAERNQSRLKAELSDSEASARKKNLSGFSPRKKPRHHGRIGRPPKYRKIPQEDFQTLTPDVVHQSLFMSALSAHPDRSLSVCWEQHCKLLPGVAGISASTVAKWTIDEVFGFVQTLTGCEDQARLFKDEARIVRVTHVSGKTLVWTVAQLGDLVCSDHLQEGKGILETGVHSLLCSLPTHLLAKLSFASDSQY
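First, the protein-peptide complex forms for 30 min at room temperature (L3MBTL1 50 nM, biotinylated H3K9me1 peptide 75 nM). Next, compounds are pin-transferred and incubated 30 min. Finally, AlphaScreen beads are added and read after 30 min.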
HTT ATP protect – qHTS Multiplex Assay to Identify Dual Action Probes in a Cell Model of Huntington: Cytoprotection (ATP); PC12 HTT-Q103 induced, cytoprotection, ATP luminescence, 40 h; Potency, µM (doses to about 56.4 µM), usual class: activators; 230,000 compounds, 0.14% hits; also: nearly all actives have a fitted effect of over 45% in size
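Cells were plated at 1500 per well in phenol red-free DMEM with 5% equine and 5% calf serum. Tebufenozide (100 nM final) and compounds were added, then ATPlite reagent, and luminescence was read.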
HttQ103 aggreg – qHTS Multiplex Assay to Identify Dual Action Probes in a Cell Model of Huntington: Aggregate Formation (GFP) | PC12 HttQ103-GFP aggregates, Acumen cytometry, 40 h | Potency, µM (titrated, usually from 46.1 µM), most hits filed as inhibitors | 220,000 compounds, 1.1% hits | AID 1688, 2009; also: nearly all actives have a fitted effect of over 60% in size
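Ecdysone-promoter PC12 model expressing HTT exon 1 Q103 fused to GFP, induced by tebufenozide at 100 nM final. Compounds titrated; aggregates sized 1–25 µm scored on a 488 nm laser cytometer.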
JMJD2E inh – qHTS Assay for Inhibitors of Human Jumonji Domain Containing 2E (JMJD2E). Potency, µM (titrated, usually from 57.1 µM), usual class: inhibitors. JMJD2E catalytic domain, FDH-coupled NADH fluorescence (FDH is formaldehyde dehydrogenase). 230,000 compounds, 1.6% hits; active = well fitted inhibition curve with a large enough effect, not every such curve was filed as active; inconclusive = small, poorly fitted or top-dose-only effect, or another doubt; inactive = no such curve, though single readings can be large or run the other way; also: nearly all actives have a fitted effect of over 50% in size
Hits are given with their value; i = inactive; ? = inconclusive; nt = not tested or not shown; ! = a repeat was not active; [ ] = remark or other dose. Unless noted, calls follow the shape of the dose curve; as a rule, active = well fitted curve in the direction sought with a large enough effect; inconclusive = small, poorly fitted or top-dose-only effect, or another doubt; inactive = no such curve, though single readings can be large; an effect the other way counts as inactive or inconclusive.

SMILES | L3MBTL1 block | HTT ATP protect | HttQ103 aggreg | JMJD2E inh
COc1ccccc1CNc1ncnc2ccc(-c3cccnc3)cc12 | nt | i | nt | ?
Cc1ccc(-c2oc3ccccc3c(=O)c2O)cc1 | i | i | 11.2µM | i
CC(C)c1cc(NC(=O)c2ccccc2)cc(C(C)C)c1O | i | i | 11.2µM | i
CN(C)c1nc(N)c(C(=O)Nc2cccnc2)nc1Cl | nt | i | nt | ?
O=C(O)Cc1ccc(N=Nc2c(O)c(C(=O)O)cc3ccccc23)cc1 | 25.1µM | i[10 µM] | i[9.22 µM] | ?
O=[N+]([O-])c1ccc(-c2cnc3ccccc3n2)cc1 | i | nt | nt | nt
CN(C)c1ccc(N/C=C/C(=O)C(C)(C)C)cc1 | nt | i | i | 7.08µM
CC(C)(C)c1ccc(C(=O)N2CCNCC2)cc1 | nt | i | i | i
O=C1S/C(=C/c2ccc(N3CCOCC3)o2)C(=O)N1Cc1ccc(F)cc1 | i | i | i | i
Cc1nc2ccccn2c1-c1csc(NCc2ccco2)n1 | i[11.4 µM] | i | 5.62µM | ?
O=C(COC(=O)C1CCN(S(=O)(=O)c2cc([N+](=O)[O-])ccc2Cl)CC1)Nc1ncc(Cl)cc1Cl | i | i | i | i
CSc1nc(-c2ccc(C)cc2)[nH]c1S(=O)(=O)c1ccccc1 | i | i | i | i
Cc1onc(-c2ccccc2Cl)c1C(=O)N(C)C1CCCCC1 | nt | i | 14µM | i
CCn1c(C)c(C2=CCN(S(=O)(=O)c3ccc(C)cc3)CC2)c2ccccc21 | i | i[10 µM] | i | i
C=CCOc1ccccc1/C=N/NC(=O)c1ccc(Cl)cc1Cl | i | i[10 µM] | i | i
O=C(c1ccc(C23CC4CC(CC(C4)C2)C3)o1)N1CCOCC1 | i | i | 5.6µM | i
CC1OC(OCC2OC(Oc3c(-c4ccc(O)cc4)oc4cc(O)cc(O)c4c3=O)C(O)C(O)C2O)C(O)C(O)C1O (stereo not drawn) | 14µM | i[10 µM] | i[9.22 µM] | i
Cc1cccc(-c2ccc3ncnc(NCc4cc(C)cs4)c3c2)c1 | i | nt | nt | nt
Oc1ccc(-c2cn3c(n2)SCC3)cc1O | nt | i[10 µM] | i | 13µM
COc1ccccc1-c1ccc2ncnc(NCCNC(C)=O)c2c1 | nt | i | nt | nt
O=[N+]([O-])c1ccc2c(c1)N([O-])C1(CCCCC1)[N+]2=O | i | i[10 µM] | i[9.22 µM] | 11µM
O=C(Nc1ccc(Cl)cc1)c1cc(S(=O)(=O)N2CCOCC2)cs1 | nt | i | 10µM | i
Cc1cc(O)c(C=O)c2c1C(=O)Oc1c(CO)c(O)c3c(c1O2)C(O)OC3=O (stereo not drawn) | 2.8µM | i[10 µM] | i[9.22 µM] | 20µM
Cc1cccc(N2C(=O)/C(=C/c3cccnc3)SC2=S)c1 | ? | i[10 µM] | i[9.22 µM] | i
Nc1ccccc1Nc1cc(-c2ccccc2)[nH]n1 | i | i | i | 20µM
SMILES | L3MBTL1 block | HTT ATP protect | HttQ103 aggreg | JMJD2E inh
CCN(CC)C(=O)c1c[nH]c2ccc(S(=O)(=O)Nc3cc(C)cc(C)c3)cc2c1=O | i | i | i | 32µM
Cc1cc(SCn2nnc3ccccc3c2=O)nc2ccccc12 | i | i[10 µM] | i | i
CC(=O)Nc1cc(C(C)C)c(O)c(C(C)C)c1 | i | i | i | i
CC(=O)OC[C@@H]1O[C@H](CCO/N=C(\C)CCN2CCCCc3nc(C)c(C)cc32)C=C[C@@H]1OC(C)=O | nt | i[10 µM] | nt | nt
COc1ccc(NC(=O)c2ccc3c(c2)NC(=O)CS3)cc1S(=O)(=O)Nc1ccc(Br)cc1 | i | i | 18µM | ?
COc1cccc(NC(=O)CN(C)C(=O)c2cc3c(s2)CCC3)c1 | 8.9µM | nt | nt | nt
CN(C)c1ncc2nc(-c3ccccc3)c(=O)n(C[C@H]3CCCO3)c2n1 | nt | i | nt | nt
N#Cc1c(NCc2ccccc2)ccnc1NCc1cccnc1 | i | i[10 µM] | 22µM | i
CCN(CC)c1nc2ccccc2c(N)c1-c1ccccc1 | i | i | 11µM | i
OCc1ccc(O)c2ncccc12 | 18µM | i | 10µM | 16µM
CC[C@H](C)[C@@H](NC(=O)O[C@@H]1Cc2cc(Br)ccc2O[C@H]1c1cccc(OC)c1)C(=O)OC | nt | i | nt | i
CC(C)(C)c1nc(Sc2ccc([N+](=O)[O-])cn2)n[nH]1 | nt | i[10 µM] | i[9.22 µM] | i
CC1OC(OC2C(Oc3c(-c4ccc(O)cc4)oc4cc(O)cc(O)c4c3=O)OC(COC3O[C@@H](C)[C@H](O)[C@@H](O)C3O)C(O)C2O)C(O)C(O)C1O (stereo partly drawn) | i | nt | nt | nt
COC(=O)c1ccc(O)cc1 | nt | i | i | nt
C=C/C1=C/Cc2ccccc2[C@H](C[N+](=O)[O-])C(C(C)=O)(C(=O)OC)C1 (stereo partly drawn) | nt | i | nt | i
O=S(=O)(Nc1cccc2cccnc12)c1ccc(S(=O)(=O)N2CCCC2)cc1 | i[11.4 µM] | i[10 µM] | 0.79µM | i
Cc1ccc(N(C)C)cc1 | nt | i | nt | nt
Cn1cccc1C(=O)N1CCC2(CC1)CCN(c1ccc(-c3ccccc3)cc1)CC2 | nt | i | nt | nt
COC(=O)N[C@@H](c1cccc(F)c1)C(C(C)=O)C(=O)OC (stereo partly drawn) | nt | i | nt | ?
COC(=O)c1cc(=O)c(O)c2c(O)c(O)ccc2c1 | nt | nt | nt | 8.9µM
Cc1ccc(/C=C2\SC(=S)N(c3cccnc3)C2=O)o1 | nt | i[10 µM] | i[9.22 µM] | 11µM
COC(=O)C1=CO[C@@H](C)[C@H]2CN3CCc4c([nH]c5ccccc45)[C@@H]3C[C@H]12 | i | i | nt | 12.6µM!
Cc1cc2c(nc1C)CCCN2C[C@H](O)CN1CCCc2nc(-c3ccc(Br)cc3)ccc21 | nt | i[10 µM] | nt | nt
COc1cc([N+](=O)[O-])cc(/C=N/NC(=O)CSc2ccccn2)c1O | nt | i[10 µM] | i[9.22 µM] | 20µM
COc1cccc(C(=O)NNC(=O)c2ccc(NS(=O)(=O)c3cccs3)cc2)c1OC | i | nt | nt | nt
CS(=O)(=O)c1ncc(Cl)c(C(=O)Nc2ccc(OC(F)F)cc2)n1 | i | nt | nt | nt
CN(C)C(=O)c1ccc(-c2ccc3ncnc(N4CCNCC4)c3c2)cc1 | nt | i | nt | nt
c1coc(CNc2nc(-c3ccncc3)cs2)c1 | i | i[10 µM] | 14.1µM | ?
COc1cccc(NC(=O)CN(C)C(=O)c2cc3c(s2)CCC(C)C3)c1 (stereo not drawn) | i | nt | nt | nt
CC1=CC(C)=Nc2ccc(C)cc2N1 | nt | ? | 0.891µM! | i

From PubChem BioAssay
